Luminescence data for one molecule are collected here from PubChem BioAssay AID642 (Vanderbilt High Throughput Screening Facility, 2007).

Each structure is given as a SMILES string. The whole screen tested about 2,200 compounds, of which about 2,000 (91%) were called active.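 The calls were made as follows: active = luminescence in either of two replicates above the same-plate mean plus 3 SD of the low-dose dopamine control; inactive = the rest.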 The set was probably picked from earlier hits. Not all results are given here.

Chain of D(1A) dopamine receptor (Homo sapiens) (P21728 whole entry, looked up): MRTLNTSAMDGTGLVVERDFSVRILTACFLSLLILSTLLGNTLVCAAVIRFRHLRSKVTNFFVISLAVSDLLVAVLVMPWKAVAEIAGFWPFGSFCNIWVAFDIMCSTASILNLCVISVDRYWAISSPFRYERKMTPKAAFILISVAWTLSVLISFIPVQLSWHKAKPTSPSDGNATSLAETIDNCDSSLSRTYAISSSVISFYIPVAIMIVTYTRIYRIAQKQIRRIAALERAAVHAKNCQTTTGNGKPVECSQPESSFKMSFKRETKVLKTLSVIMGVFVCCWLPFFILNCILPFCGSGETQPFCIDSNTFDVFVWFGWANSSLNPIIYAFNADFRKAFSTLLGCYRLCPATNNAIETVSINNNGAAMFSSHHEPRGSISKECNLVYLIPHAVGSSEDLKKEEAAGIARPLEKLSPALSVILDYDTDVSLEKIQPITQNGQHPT

The assay concerns the target D(1A) dopamine receptor (Homo sapiens) (UniProt P21728). Description: D1 receptor positive allosteric modulators, retest, confirmation, cell-based, HEK293 D1, CRE-luciferase, duplicate (AID 642). To be noted: dopamine EC30 potentiation, at 10 µM, hits give high values.
In the case of `CCC(=NCc1ccco1)c1c(O)n(Cc2ccccc2)c(=O)[nH]c1=O`, the luminescence was 18900 (active).
